Compound activity (PubChem BioAssay)
Dicer inh = blocks human Dicer maturation of pre-miR-21; cat-ELCCA pre-miR-21 Dicer processing, chemiluminescence; stronger effect = higher value; hit rate 6% among 47,000; z-score at 25 µM; Q9UPY3; in the data active = z-score above about 3, passing the limit was not always enough;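 also: plate controls were vehicle for no effect and no enzyme for full effect; higher signal means more uncleaved substrate so more Dicer inhibition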
Starred values were filed as active, the others as inactive. The sample as a whole holds a higher share of hits than the screen did.

SMILES	Dicer inh
CCOC(=O)c1c(N/N=C/c2ccc(O)cc2)n[nH]c1C	0.23
Cc1c(C#N)c(NC(=O)c2cc(Cl)cc(Cl)c2)n(CC2CC2)c1C	-0.62
c1ccc(CN2CCC(N3CCN(C4CCCCC4)CC3)CC2)cc1	0.42
O=C(OCc1nccn1Cc1ccc(Cl)cc1)c1ccc(Cl)cc1	-1.41
CC(C)N1C(=O)C(O)(CC(=O)c2ccc3c(c2)OCO3)c2ccccc21 (configuration not stated)	1.86
CC(C(=O)c1ccc(-c2ccccc2F)cc1)N1CCN(c2ccc(C(F)(F)F)cn2)CC1 (configuration not stated)	-1.27
CC12CN3CC(C)(CN(C1)C3c1ccccc1Cl)C2 (configuration not stated)	0.7
O=C1c2ccccc2C(=O)N1Cc1cccnc1	-0.5
Cc1ccc(CC2CC(=O)N(c3ccncc3)C2=O)cc1 (configuration not stated)	-0.31
N/C(=N\NS(=O)(=O)c1ccccc1C(F)(F)F)c1ccccn1	0.57
COc1ccc(C2CN=NC23CSc2ccccc2C3=O)cc1 (configuration not stated)	-1.69
Cc1csc2c(=O)sc(NC(=O)c3ccc(C(C)(C)C)cc3)nc12	0.15
COc1ccccc1C1CCN(c2ccc([N+](=O)[O-])c(OC)c2)CC1	3.44*
COc1ccc(C2Oc3c(OC)cccc3C3CC(c4cc(C)ccc4O)=NN32)cc1O (configuration not stated)	2.62
C=CCOC(=O)Oc1ccc2c(=O)c(Oc3cc(C)cc(C)c3)coc2c1	3.01*
CCn1c(=S)[nH]c2sc(C)c(C)c2c1=O	-1.06
CC1CCc2c(sc3ncn4cnnc4c23)C1 (configuration not stated)	-0.73
OCCNC(=S)NC1CCCCCC1	-0.54
O=C1Nc2ccc(S(=O)(=O)Nc3ccc4oc5c(c4c3)CCCC5)c3cccc1c23	1.55
C=CCn1c(NCc2ccccc2OC)nc2ccccc21	-0.63
COc1ccc(C2CC(=O)c3cnc4[nH]n(-c5ccccc5)c(=O)c4c3C2)cc1OC (configuration not stated)	1.37
N#C/C(=C\c1cccs1)S(=O)(=O)c1cccs1	-0.59
Cc1nn2c(=O)c(NC(=O)c3ccc(Cl)cc3)cnc2s1	-0.21
CCCS(=O)(=O)C/C(N)=N/OC(=O)c1ccc(Cl)cc1	-0.54
Cc1nnc2c(Oc3cccc4ccccc34)nc3ccccc3n12	-1.13
SMILES	Dicer inh
CCOC(=O)CCC(C#N)(c1cccs1)N1CCOCC1 (configuration not stated)	0.02
COc1ccc(C2=Nc3ccccc3SC(c3cccc(O)c3)C2)c(O)c1 (configuration not stated)	-0.77
CC1(C)Cc2c(c(N3CCCC3)nc3sc4c(N5CCOCC5)ncnc4c23)CO1	-0.03
C/C(=N\OCc1cccc(C(=O)N=S(C)c2ccc(C)cc2)c1)c1ccc(Cl)cc1 (configuration not stated)	-1.51
NC(N)=NC(N)=Nc1c(F)cccc1F	1.33
COc1ccc(N2CCN(C(=O)N3c4ccccc4Sc4ccccc43)CC2)cc1	1.73
OC(COc1ccc2oc3c(c2c1)CCCC3)CN1CCN(c2ccccc2)CC1 (configuration not stated)	3.12*
O=C(Nc1ccc(Cl)cc1)Nc1nc(-c2cc(Cl)c(Cl)s2)cs1	1.52
CC(=O)Nc1ccc(N2C(=O)C3CCCCC3C2=O)cc1Cl (configuration not stated)	1.29
CC(C)S(=O)(=O)C/C(N)=N/OC(=O)c1cc(Cl)cc(Cl)c1	5.38*
O=C(O)c1ccccc1NC(C(=O)O)c1ccccc1 (configuration not stated)	5.48*
Cc1ccc(C2=NN3C(C2)c2ccccc2OC3c2ccc(F)cc2)o1 (configuration not stated)	2.06
COC(=O)C1=C(C)Nc2c(c(=O)n(C)c(=O)n2C)C1c1ccc(Br)cc1 (configuration not stated)	3.4*
Cc1cc(NC(=O)/C(C#N)=C/c2ccc(Cl)cc2Cl)no1	-0.56
O=C(N/N=C/c1cccc2ccccc12)N/N=C/c1cccc2ccccc12	0.7
Cn1c(=O)c2c(ncn2CC(=O)Nc2nc3ccccc3s2)n(C)c1=O	0.96
COc1cc(Cl)c(NC(=O)c2c(C)noc2C)c(OC)c1	-0.88
COc1ccc(-c2cn3cccc(C)c3n2)cc1	0.29
COc1cc(C2/C(=C(/O)c3ccc(Cl)cc3)C(=O)C(=O)N2CC(C)C)ccc1O (configuration not stated)	-1.22
COc1ccc(C2c3c(oc4ccccc4c3=O)C(=O)N2c2ccc(C)cn2)cc1OC (configuration not stated)	1.64
Cc1ccc(Nc2c([N+](=O)[O-])sc3ccccc23)cc1	0.6
c1ccc(OCc2nn3c(-c4ccccc4)nnc3s2)cc1	-1.15
CC1=C(C(=O)OCCOC(C)C)C(c2ccc(O)cc2)C2=C(CC(C)(C)CC2=O)N1 (configuration not stated)	1.66
CCOC(=O)C1=C(C(=O)OCC)SC(=C2C(=S)C(C)(C)Nc3ccc(C)cc32)S1	1.74
NNC(=O)CNC(=O)c1ccc(Br)cc1	4.75*
SMILES	Dicer inh
COc1nc2c(c(-c3ccccc3)c1C#N)Cc1ccccc1-2	-0.91
COc1ccc(C(O)(c2ccccc2)c2ccccc2)cc1	1.88
Cc1ccc(NS(=O)(=O)c2ccc(Br)cc2C)c(C)c1	-0.51
OCc1nc2ccccc2n1CC(O)COc1ccc(Cl)cc1 (configuration not stated)	-1.95
COc1cc(C2Nc3ccc(C(=O)c4ccccc4)cc3NC3=C2C(=O)CCC3)ccc1OC(C)=O (configuration not stated)	-0.22
Cc1ccc(S(=O)(=O)CCSc2n[nH]c(=O)n2-c2ccc(OCc3ccccc3)cc2)cc1	0.2
CCS(=O)(=O)N1CCN(Cc2cc(Br)ccc2O)CC1	4.87*
Cc1ccc(-c2cc3ccccc3[nH]2)cc1	15.9*
O=C1SC(Nc2cccc(Cl)c2)C(=O)N1c1ccccc1 (configuration not stated)	0.86
Cc1ccc2nc(SCc3nc(-c4cccs4)no3)[nH]c2c1	-0.45
Cc1cc(Cl)ccc1NC(=S)NNC(=O)C(O)(c1ccccc1)c1ccccc1	0.61
Cc1cc(=O)[nH]c(SCC(N)=O)n1	4.59*
Nc1[nH]c(=S)[nH]c(=O)c1C(c1ccc(Cl)cc1Cl)c1c(N)[nH]c(=S)[nH]c1=O	3.37*
O=c1[nH]c(/C=C/c2ccccc2O)nc2ccccc12	8.78
Cc1ccc2c(c1)C(=O)OC1(O)C3C4C=CC(C4)C3C(=O)N21 (configuration not stated)	1.9
COC(=O)c1cn(CCOc2ccc(F)cc2)c2ccccc12	2.25
CCOC(=O)C1=C(C)NC2=C(C(=O)CC(C)(C)C2)C1c1ccc(OC(C)=O)cc1 (configuration not stated)	6.84*
O=C(O)c1cccc([N+](=O)[O-])c1C(=O)Nc1ccc(Cl)c(Cl)c1	1.52
CN(NC(=O)Nc1ccc(Cl)cc1)c1cnn(C)c(=O)c1Cl	-2.64
CCOc1ccc(C2c3c(oc4ccccc4c3=O)C(=O)N2c2nc(C)c(C)s2)cc1 (configuration not stated)	0.15
Cc1ccc(CC2CC(=O)N(Cc3ccco3)C2=O)cc1 (configuration not stated)	3.58*
N/C(=N\OC(=O)Nc1ccc(Cl)cc1)c1ncc([N+](=O)[O-])s1	-2.55
C=CCOC(=O)C1=C(C)NC2=C(C(=O)CC(C)(C)C2)C1c1ccc(OC(C)=O)cc1 (configuration not stated)	-0.25
COc1cccc2c1OC(c1cccs1)N1N=C(c3ccccc3O)CC21 (configuration not stated)	1.33
COC(=O)C1=C(N)Oc2cc(N(C)C)ccc2C1c1ccccc1OC (configuration not stated)	3.17*
COc1ccc(O)c(C2=NN3C(C2)c2cc(Cl)ccc2OC3c2ccsc2)c1 (configuration not stated)	1.15
Oc1ccc(Cl)cc1C1=NN2C(C1)c1ccccc1OC2c1ccncc1 (configuration not stated)	-0.87
O=C(Cn1nnc2sc3c(c2c1=O)CCCC3)Nc1ccc(Br)cc1	1.31
COc1ccc(OCc2nc(C#N)c(N3CCC(C(N)=O)CC3)o2)cc1	1.16
COc1ccccc1C1CC(=O)c2c(ccc3ccccc23)N1 (configuration not stated)	2.8
